The text below walks through data of PubChem BioAssay.

Chain of Left-right determination factor 2 (Homo sapiens) (O00292 whole entry, looked up): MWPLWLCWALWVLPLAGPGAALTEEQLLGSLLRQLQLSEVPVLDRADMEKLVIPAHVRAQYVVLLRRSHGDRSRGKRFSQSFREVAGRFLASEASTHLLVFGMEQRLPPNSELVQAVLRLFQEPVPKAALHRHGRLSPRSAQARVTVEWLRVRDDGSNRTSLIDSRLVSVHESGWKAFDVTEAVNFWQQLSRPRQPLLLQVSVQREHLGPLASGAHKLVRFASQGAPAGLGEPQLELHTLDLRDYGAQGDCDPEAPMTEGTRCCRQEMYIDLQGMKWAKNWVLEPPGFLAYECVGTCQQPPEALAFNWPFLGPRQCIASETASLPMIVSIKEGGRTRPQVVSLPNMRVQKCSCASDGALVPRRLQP

The test concerns the target Left-right determination factor 2 (Homo sapiens) (UniProt O00292). The experiment in a line: LEFTY2 binders on small-molecule microarrays, primary screen, biochemical, small-molecule microarray, 635 nm fluorescence scan (AID 1110). The settings on record: LEFTY2 binding, higher = more signal.
`CCOC(=O)C1=CC[C@@H](c2ccccc2)N(S(=O)(=O)c2ccc(C)cc2)[C@H]1C#N`: the composite z-score worked out at 0.116. On to `COc1ccc([Si](C)(C)[C@H]2[C@H](CCO)O[C@@]3(C(=O)N(Cc4ccccc4)c4ccc(N(C=O)c5ccccc5)cc43)[C@@H]2C)cc1`, for which the composite z-score stood at 0.274. As for `COc1cccc(C[C@H]2C[C@@H](CO[Si](C(C)C)(C(C)C)C(C)C)N3C(=O)[C@@]4(C(C)=O)O[C@@]23[C@@H]2C(=O)N(C)C(=O)[C@@H]24)c1`, the figure is 0.901; as for `C=CC[C@@]1(C(=O)O)N=C(c2ccc(OCCCO)cc2)O[C@@H]1c1ccccc1CN=[N+]=[N-]`, 0.461. `CCCCNC(=O)c1ccc(C#C[Si](C)(C)C)c(OC(C)=O)c1` showed a composite z-score of 0.431. As for `C=CCNC(=O)[C@H]1[C@@H]2C(=O)O[C@@H](c3ccccc3)[C@@H](c3ccccc3)N2[C@@H](c2ccc(O)cc2)[C@]12C(=O)Nc1ccc(C#CC3=CCCCC3)cc12`, the composite z-score was 0.71.
